# Results taken from the supplement of paper PMC8728848.
# Shown is part of a subset that was picked to be rich in the strongest signals.
# B1: DC-Sign (Homo sapiens), Q9NNX6 (protein)
# chain: MSDSKEPRLQQLGLLEEEQLRGLGFRQTRGYKSLAGCLGHGPLVLQLLSFTLLAGLLVQVSKVPSSISQEQSRQDAIYQNLTQLKAAVGELSEKSKLQEIYQELTQLKAAVGELPEKSKLQEIYQELTRLKAAVGELPEKSKLQEIYQELTWLKAAVGELPEKSKMQEIYQELTRLKAAVGELPEKSKQQEIYQELTRLKAAVGELPEKSKQQEIYQELTRLKAAVGELPEKSKQQEIYQELTQLKAAVERLCHPCPWEWTFFQGNCYFMSNSQRNWHDSITACKEVGAQLVVIKSAEEQNFLQLQSSRSNRFTWMGLSDLNQEGTWQWVDGSPLLPSFKQYWNRGEPNNVGEEDCAEFSGNGWNDDKCNLAKFWICKKSAASCSRDEEQFLSPAPATPNPPPA
# How the values were obtained:
# Test in all cases: glycan array binding signal (z-score within array); higher = stronger binding
# Settings in all cases: glycan notation: IUPAC condensed, linker removed
# [1] = target: Fuc(a1-2)Gal(b1-3)GalNAc(a1-3)[Fuc(a1-2)]Gal(b1-4)GlcNAc
# How it was run: (§1)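 Glycan array data came from 3228 arrays in the Consortium for Functional Glycomics database, and only arrays with an available protein sequence were kept. Glycan names were put into IUPAC-condensed notation, and columns mapping to the same glycan were averaged. The binding signal is a within-array Z-score, averaged across arrays of one protein sequence run at different concentrations or buffers and across linkers. A negative Z-score can be read as non-binding.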
# [2] = target: Fuc(a1-2)Gal(b1-4)GlcNAc(b1-2)Man(a1-3)[Fuc(a1-2)Gal(b1-4)GlcNAc(b1-2)Man(a1-6)]Man(b1-4)GlcNAc(b1-4)[Fuc(a1-6)]GlcNAc
# How it was run: as §1
# [3] = target: Fuc(a1-2)Gal(b1-4)[Fuc(a1-3)]GlcNAc(b1-2)Man(a1-3)[Fuc(a1-2)Gal(b1-4)[Fuc(a1-3)]GlcNAc(b1-2)Man(a1-6)]Man(b1-4)GlcNAc(b1-4)[Fuc(a1-6)]GlcNAc
# How it was run: as §1
# [4] = target: Fuc(a1-2)Gal(b1-4)[Fuc(a1-3)]GlcNAc(b1-3)Gal(b1-4)[Fuc(a1-3)]GlcNAc
# How it was run: as §1
# [5] = target: Fuc(a1-2)Gal(b1-4)[Fuc(a1-3)]GlcNAc(b1-3)Gal(b1-4)[Fuc(a1-3)]GlcNAc(b1-3)Gal(b1-4)[Fuc(a1-3)]GlcNAc
# How it was run: as §1
# [6] = target: Fuc(a1-2)Gal(b1-4)[Fuc(a1-3)]GlcNAc(b1-3)[Neu5Ac(a2-6)Gal(b1-4)GlcNAc(b1-6)]Gal(b1-4)Glc
# How it was run: as §1
# Fuc(a1-2)[Gal(a1-3)]Gal = target: Fuc(a1-2)[Gal(a1-3)]Gal
# How it was run: as §1
# [7] = target: Fuc(a1-2)[Gal(a1-3)]Gal(b1-3)GlcNAc
# How it was run: as §1
# [8] = target: Fuc(a1-2)[Gal(a1-3)]Gal(b1-3)GlcNAc(b1-3)GalNAc
# How it was run: as §1
# [9] = target: Fuc(a1-2)[Gal(a1-3)]Gal(b1-4)[Fuc(a1-3)]GlcNAc(b1-3)GalNAc
# How it was run: as §1
# [10] = target: Fuc(a1-2)[GalNAc(a1-3)]Gal(b1-3)GalNAc(a1-3)[Fuc(a1-2)]Gal(b1-4)GlcNAc
# How it was run: as §1
# [11] = target: Fuc(a1-2)[GalNAc(a1-3)]Gal(b1-3)GlcNAc
# How it was run: as §1
# [12] = target: Fuc(a1-2)[GalNAc(a1-3)]Gal(b1-4)GlcNAc(b1-3)Gal(b1-4)GlcNAc(b1-3)Gal(b1-4)GlcNAc
# How it was run: as §1
# [13] = target: Fuc(a1-2)[GalNAc(a1-3)]Gal(b1-4)GlcNAc(b1-3)[Fuc(a1-2)[GalNAc(a1-3)]Gal(b1-4)GlcNAc(b1-6)]GalNAc
# How it was run: as §1
# [14] = target: Fuc(a1-3)[Gal(b1-4)]GlcNAc(b1-3)Gal(b1-3)[Fuc(a1-4)]GlcNAc
# How it was run: as §1
# [15] = target: Fuc(a1-3)[Gal(b1-4)]GlcNAc(b1-3)Gal(b1-4)[Fuc(a1-3)]GlcNAc
# How it was run: as §1
# [16] = target: Fuc(a1-3)[Gal(b1-4)]GlcNAc(b1-3)Gal(b1-4)[Fuc(a1-3)]GlcNAc(b1-3)Gal(b1-4)[Fuc(a1-3)]GlcNAc
# How it was run: as §1
# [17] = target: Fuc(a1-3)[Gal3S(b1-4)]GlcNAc6S
# How it was run: as §1
# [18] = target: Fuc(a1-3)[GalNAc(b1-4)]GlcNAc6S
# How it was run: as §1
# Gal(a1-3)Gal(b1-4)Glc = target: Gal(a1-3)Gal(b1-4)Glc
# How it was run: as §1
# [19] = target: Gal(a1-3)Gal(b1-4)[Fuc(a1-3)]GlcNAc(b1-2)Man(a1-3)[Gal(a1-3)Gal(b1-4)[Fuc(a1-3)]GlcNAc(b1-2)Man(a1-6)]Man(b1-4)GlcNAc(b1-4)GlcNAc
# How it was run: as §1
# [20] = target: Gal(a1-4)Gal(b1-3)GlcNAc(b1-2)Man(a1-3)[Gal(a1-4)Gal(b1-3)GlcNAc(b1-2)Man(a1-6)]Man(b1-4)GlcNAc(b1-4)GlcNAc
# How it was run: as §1
# [21] = target: Gal(b1-3)GlcNAc(b1-3)Gal(b1-3)GlcNAc
# How it was run: as §1
# [22] = target: Gal(b1-3)[Fuc(a1-4)]GlcNAc(b1-3)Gal(b1-3)[Fuc(a1-4)]GlcNAc
# How it was run: as §1
# [23] = target: Gal(b1-4)GlcNAc(b1-2)[Gal(b1-4)GlcNAc(b1-6)]Man(a1-6)[GlcNAc(b1-4)][Gal(b1-4)GlcNAc(b1-2)Man(a1-3)]Man(b1-4)GlcNAc(b1-4)GlcNAc
# How it was run: as §1
# [24] = target: Gal(b1-4)GlcNAc(b1-3)Gal(b1-4)GlcNAc(b1-2)[Gal(b1-4)GlcNAc(b1-3)Gal(b1-4)GlcNAc(b1-6)]Man(a1-6)[Gal(b1-4)GlcNAc(b1-3)Gal(b1-4)GlcNAc(b1-2)Man(a1-3)]Man(b1-4)GlcNAc(b1-4)GlcNAc
# How it was run: as §1
# [25] = target: Gal(b1-4)GlcNAc(b1-3)Gal(b1-4)GlcNAc(b1-3)Gal(b1-4)GlcNAc(b1-2)Man(a1-3)[Gal(b1-4)GlcNAc(b1-3)Gal(b1-4)GlcNAc(b1-3)Gal(b1-4)GlcNAc(b1-2)Man(a1-6)]Man(b1-4)GlcNAc(b1-4)[Fuc(a1-6)]GlcNAc
# How it was run: as §1
# [26] = target: Gal(b1-4)GlcNAc(b1-3)Gal(b1-4)GlcNAc(b1-3)[Gal(b1-4)GlcNAc(b1-3)Gal(b1-4)GlcNAc(b1-6)]GalNAc
# How it was run: as §1
# [27] = target: Gal(b1-4)GlcNAc(b1-3)Gal(b1-4)GlcNAc(b1-6)[Gal(b1-3)]GalNAc
# How it was run: as §1
# Gal3S(b1-3)GlcNAc = target: Gal3S(b1-3)GlcNAc
# How it was run: as §1
binder,measurement,setting,value
B1,glycan array binding signal (z-score),[1],-0.14
same,glycan array binding signal (z-score),[2],-0.182
same,glycan array binding signal (z-score),[3],9.49
same,glycan array binding signal (z-score),[4],12.6
same,glycan array binding signal (z-score),[5],6.53
same,glycan array binding signal (z-score),[6],-0.045
same,glycan array binding signal (z-score),Fuc(a1-2)[Gal(a1-3)]Gal,0.684
same,glycan array binding signal (z-score),[7],-0.126
same,glycan array binding signal (z-score),[8],-0.189
same,glycan array binding signal (z-score),[9],-0.164
same,glycan array binding signal (z-score),[10],-0.193
same,glycan array binding signal (z-score),[11],-0.122
same,glycan array binding signal (z-score),[12],-0.15
same,glycan array binding signal (z-score),[13],-0.189
same,glycan array binding signal (z-score),[14],5.28
same,glycan array binding signal (z-score),[15],2.48
same,glycan array binding signal (z-score),[16],8.36
same,glycan array binding signal (z-score),[17],-0.13
same,glycan array binding signal (z-score),[18],1.43
same,glycan array binding signal (z-score),Gal(a1-3)Gal(b1-4)Glc,-0.198
same,glycan array binding signal (z-score),[19],-0.165
same,glycan array binding signal (z-score),[20],-0.131
same,glycan array binding signal (z-score),[21],-0.156
same,glycan array binding signal (z-score),[22],2.51
same,glycan array binding signal (z-score),[23],-0.187
same,glycan array binding signal (z-score),[24],0.026
same,glycan array binding signal (z-score),[25],-0.137
same,glycan array binding signal (z-score),[26],-0.146
same,glycan array binding signal (z-score),[27],-0.097
same,glycan array binding signal (z-score),Gal3S(b1-3)GlcNAc,-0.136
